{
  "source": "the supplement of paper PMC11001985",
  "data": [
    {"compound": "C#CCNC(=O)CCSSCCC(=O)NCCc1ccc(C=O)c(C=O)c1", "test": "lysine labeling ratio R10:1 (500 µM / 50 µM probe), SILAC-ABPP in living cells; higher = lower intrinsic lysine reactivity toward the probe, active = 2 or less", "settings": "HeLa; probe concentrations 500 vs 50 µM", "how_it_was_run": "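The two probe levels, 50 µM and 500 µM, of an alkyne-tagged, disulfide-linked lysine probe were applied to living light and heavy SILAC HeLa cells in PBS at room temperature, and the labels were run in both forward and reverse orientation. Mixed lysates underwent biotin-azide click chemistry, trypsin digestion, neutravidin capture, DTT release and alkylation before LC-MS/MS on a TIMS-TOF Pro. R is the filtered median high-probe/low-probe MS1 peptide ratio for each lysine, summarised as the median over forward and reverse replicates. Nothing above 20 is reported; such values are set to 20.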", "values": [
      {"target": "UniProt Q15149 (lysine site: K3887)", "lysine labeling ratio R10:1": "3.96 (inactive)"},
      {"target": "ENAH (lysine site: K559) (UniProt Q8N8S7)", "lysine labeling ratio R10:1": "2.92 (inactive)"},
      {"target": "CCT6A (lysine site: K251) (UniProt P40227)", "lysine labeling ratio R10:1": "1.04 (active)"},
      {"target": "IGF1R (lysine site: K709) (UniProt P08069)", "lysine labeling ratio R10:1": "4.79 (inactive)"},
      {"target": "UniProt P62269 (lysine site: K137)", "lysine labeling ratio R10:1": "3.21 (inactive)"},
      {"target": "LAMA5 (lysine site: K2451) (UniProt O15230)", "lysine labeling ratio R10:1": "3.17 (inactive)"},
      {"target": "TFRC (lysine site: K672) (UniProt P02786)", "sequence (P02786 whole entry, looked up)": "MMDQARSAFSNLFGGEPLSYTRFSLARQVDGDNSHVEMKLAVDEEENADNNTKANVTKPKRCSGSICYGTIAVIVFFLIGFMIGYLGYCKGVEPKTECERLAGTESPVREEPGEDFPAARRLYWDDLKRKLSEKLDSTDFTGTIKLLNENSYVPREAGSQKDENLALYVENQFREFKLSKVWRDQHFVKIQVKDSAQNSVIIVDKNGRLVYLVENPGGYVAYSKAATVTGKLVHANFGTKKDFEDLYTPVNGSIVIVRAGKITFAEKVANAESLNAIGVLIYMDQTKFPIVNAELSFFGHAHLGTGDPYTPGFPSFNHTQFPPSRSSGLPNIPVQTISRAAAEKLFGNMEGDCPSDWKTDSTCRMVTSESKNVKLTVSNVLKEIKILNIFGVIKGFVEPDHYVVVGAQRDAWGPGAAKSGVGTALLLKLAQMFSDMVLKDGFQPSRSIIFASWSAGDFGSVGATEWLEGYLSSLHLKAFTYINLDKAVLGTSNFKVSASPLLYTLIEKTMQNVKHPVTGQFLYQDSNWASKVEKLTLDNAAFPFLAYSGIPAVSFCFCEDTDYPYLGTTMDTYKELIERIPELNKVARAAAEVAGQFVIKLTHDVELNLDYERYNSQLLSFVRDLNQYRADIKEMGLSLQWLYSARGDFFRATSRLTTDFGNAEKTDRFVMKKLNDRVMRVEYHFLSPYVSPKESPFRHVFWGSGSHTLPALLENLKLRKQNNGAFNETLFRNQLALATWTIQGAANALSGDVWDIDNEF", "lysine labeling ratio R10:1": "3 (inactive)"},
      {"target": "IGSF3 (lysine site: K92) (UniProt O75054)", "sequence (O75054 whole entry)": "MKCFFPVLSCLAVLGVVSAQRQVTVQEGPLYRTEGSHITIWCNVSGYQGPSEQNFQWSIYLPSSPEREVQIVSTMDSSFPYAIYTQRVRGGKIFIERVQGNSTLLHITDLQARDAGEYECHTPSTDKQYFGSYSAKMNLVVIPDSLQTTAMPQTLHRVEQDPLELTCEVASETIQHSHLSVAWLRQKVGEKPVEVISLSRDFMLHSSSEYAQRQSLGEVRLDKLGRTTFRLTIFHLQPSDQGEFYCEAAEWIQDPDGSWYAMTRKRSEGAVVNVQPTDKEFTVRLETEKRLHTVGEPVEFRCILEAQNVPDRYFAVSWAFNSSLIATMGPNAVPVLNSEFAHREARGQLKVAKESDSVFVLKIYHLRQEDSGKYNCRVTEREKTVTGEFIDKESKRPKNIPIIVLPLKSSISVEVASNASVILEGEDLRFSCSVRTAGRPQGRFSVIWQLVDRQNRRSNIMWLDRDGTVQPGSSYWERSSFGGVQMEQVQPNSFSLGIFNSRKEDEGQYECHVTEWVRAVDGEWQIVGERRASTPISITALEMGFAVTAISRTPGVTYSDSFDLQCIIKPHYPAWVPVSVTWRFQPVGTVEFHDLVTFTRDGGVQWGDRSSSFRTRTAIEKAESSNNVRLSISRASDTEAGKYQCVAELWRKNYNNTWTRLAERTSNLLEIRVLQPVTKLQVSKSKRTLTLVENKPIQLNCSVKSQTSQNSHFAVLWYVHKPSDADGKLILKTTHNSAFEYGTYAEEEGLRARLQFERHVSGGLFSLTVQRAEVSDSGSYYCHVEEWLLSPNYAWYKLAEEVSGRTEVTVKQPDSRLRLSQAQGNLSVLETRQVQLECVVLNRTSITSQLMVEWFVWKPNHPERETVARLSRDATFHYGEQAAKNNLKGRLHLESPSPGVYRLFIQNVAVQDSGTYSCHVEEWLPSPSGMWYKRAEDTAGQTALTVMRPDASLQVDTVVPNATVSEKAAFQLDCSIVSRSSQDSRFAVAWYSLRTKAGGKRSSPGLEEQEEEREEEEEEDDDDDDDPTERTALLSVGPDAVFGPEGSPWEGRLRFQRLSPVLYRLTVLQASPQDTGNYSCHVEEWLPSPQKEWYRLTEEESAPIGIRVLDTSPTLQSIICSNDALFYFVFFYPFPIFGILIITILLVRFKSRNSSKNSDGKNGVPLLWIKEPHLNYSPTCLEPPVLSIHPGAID", "lysine labeling ratio R10:1": "2.4 (inactive)"},
      {"target": "IGSF3 (lysine site: K884) (UniProt O75054)", "lysine labeling ratio R10:1": "4.12 (inactive)"},
      {"target": "ANXA3 (lysine site: K154) (UniProt P12429)", "lysine labeling ratio R10:1": "3.32 (inactive)"},
      {"target": "UniProt P60228 (lysine site: K409)", "sequence (P60228 whole entry)": "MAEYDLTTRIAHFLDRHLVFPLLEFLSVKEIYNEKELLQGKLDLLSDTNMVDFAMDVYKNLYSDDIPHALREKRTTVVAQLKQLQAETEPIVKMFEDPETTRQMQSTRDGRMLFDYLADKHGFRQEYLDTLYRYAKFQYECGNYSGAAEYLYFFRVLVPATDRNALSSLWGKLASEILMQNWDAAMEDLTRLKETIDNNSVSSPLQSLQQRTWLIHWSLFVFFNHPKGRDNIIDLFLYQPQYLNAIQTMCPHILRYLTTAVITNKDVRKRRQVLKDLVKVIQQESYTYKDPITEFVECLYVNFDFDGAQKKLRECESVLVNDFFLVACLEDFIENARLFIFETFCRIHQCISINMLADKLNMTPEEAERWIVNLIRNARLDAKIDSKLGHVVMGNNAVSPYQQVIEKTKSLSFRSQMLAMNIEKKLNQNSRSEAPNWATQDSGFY", "lysine labeling ratio R10:1": "2.54 (inactive)"},
      {"target": "SLC9A3R1 (lysine site: K227) (UniProt O14745)", "sequence (O14745 whole entry)": "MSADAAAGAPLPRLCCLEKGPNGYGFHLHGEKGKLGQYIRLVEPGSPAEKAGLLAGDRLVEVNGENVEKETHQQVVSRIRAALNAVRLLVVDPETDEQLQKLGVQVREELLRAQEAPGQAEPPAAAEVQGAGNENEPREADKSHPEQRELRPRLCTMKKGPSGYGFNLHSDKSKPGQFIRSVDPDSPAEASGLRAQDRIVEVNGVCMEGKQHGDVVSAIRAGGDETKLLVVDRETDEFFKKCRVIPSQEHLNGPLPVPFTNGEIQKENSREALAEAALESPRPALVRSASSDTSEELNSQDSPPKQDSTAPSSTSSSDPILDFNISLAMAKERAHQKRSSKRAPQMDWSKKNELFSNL", "lysine labeling ratio R10:1": "3.96 (inactive)"},
      {"target": "UniProt P05187 (lysine site: K262)", "lysine labeling ratio R10:1": "0.97 (active)"},
      {"target": "NENF (lysine site: K136) (UniProt Q9UMX5)", "sequence (Q9UMX5 whole entry)": "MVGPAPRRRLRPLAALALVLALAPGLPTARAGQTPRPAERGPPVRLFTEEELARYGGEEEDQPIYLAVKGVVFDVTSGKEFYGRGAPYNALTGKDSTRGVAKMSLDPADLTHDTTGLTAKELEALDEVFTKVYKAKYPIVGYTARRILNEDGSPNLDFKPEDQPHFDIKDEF", "lysine labeling ratio R10:1": "0.955 (active)"},
      {"target": "PSMA7 (lysine site: K28) (UniProt O14818)", "sequence (O14818 whole entry)": "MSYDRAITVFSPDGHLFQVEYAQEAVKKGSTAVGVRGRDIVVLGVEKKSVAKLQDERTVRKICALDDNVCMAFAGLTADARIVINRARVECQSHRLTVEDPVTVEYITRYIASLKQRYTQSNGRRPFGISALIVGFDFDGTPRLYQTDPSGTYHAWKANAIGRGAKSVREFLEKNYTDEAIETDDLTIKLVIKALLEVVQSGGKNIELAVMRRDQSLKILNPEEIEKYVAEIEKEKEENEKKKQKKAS", "lysine labeling ratio R10:1": "2.85 (inactive)"},
      {"target": "C3 (lysine site: K1051) (UniProt P01024)", "lysine labeling ratio R10:1": "6.25 (inactive)"},
      {"target": "UniProt Q86V81 (lysine site: K134)", "lysine labeling ratio R10:1": "4.23 (inactive)"},
      {"target": "COPA (lysine site: K607) (UniProt P53621)", "sequence (P53621 whole entry)": "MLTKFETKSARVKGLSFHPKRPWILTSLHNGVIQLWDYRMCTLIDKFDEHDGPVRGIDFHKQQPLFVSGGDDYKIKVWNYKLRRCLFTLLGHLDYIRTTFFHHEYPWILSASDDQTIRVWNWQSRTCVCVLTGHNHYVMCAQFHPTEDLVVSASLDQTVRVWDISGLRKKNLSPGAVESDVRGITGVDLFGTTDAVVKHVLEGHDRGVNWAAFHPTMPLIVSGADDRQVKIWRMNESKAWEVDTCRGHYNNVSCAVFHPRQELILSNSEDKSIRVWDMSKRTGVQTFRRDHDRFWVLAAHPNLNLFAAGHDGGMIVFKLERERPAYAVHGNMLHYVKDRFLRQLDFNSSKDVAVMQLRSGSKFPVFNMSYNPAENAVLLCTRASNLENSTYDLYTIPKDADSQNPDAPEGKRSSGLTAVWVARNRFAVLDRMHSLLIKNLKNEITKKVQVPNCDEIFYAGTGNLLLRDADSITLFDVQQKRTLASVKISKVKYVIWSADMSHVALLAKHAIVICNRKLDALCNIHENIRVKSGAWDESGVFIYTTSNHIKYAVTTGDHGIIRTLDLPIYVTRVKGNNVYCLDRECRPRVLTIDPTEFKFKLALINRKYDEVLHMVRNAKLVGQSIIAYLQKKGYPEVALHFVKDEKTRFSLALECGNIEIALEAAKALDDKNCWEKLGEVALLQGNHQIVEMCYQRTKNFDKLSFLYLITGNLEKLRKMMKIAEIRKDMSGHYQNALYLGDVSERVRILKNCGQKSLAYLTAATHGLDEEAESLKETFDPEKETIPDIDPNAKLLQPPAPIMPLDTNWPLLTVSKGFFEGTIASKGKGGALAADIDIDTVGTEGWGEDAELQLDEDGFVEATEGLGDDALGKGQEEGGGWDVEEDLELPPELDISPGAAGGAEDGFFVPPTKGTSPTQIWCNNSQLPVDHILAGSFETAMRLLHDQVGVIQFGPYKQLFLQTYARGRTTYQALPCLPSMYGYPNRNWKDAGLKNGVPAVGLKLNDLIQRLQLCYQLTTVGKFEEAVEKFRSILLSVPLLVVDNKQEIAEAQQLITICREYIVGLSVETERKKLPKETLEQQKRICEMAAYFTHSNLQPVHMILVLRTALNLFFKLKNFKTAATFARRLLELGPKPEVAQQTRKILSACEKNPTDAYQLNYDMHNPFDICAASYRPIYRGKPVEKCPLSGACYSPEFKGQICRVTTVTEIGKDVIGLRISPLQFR", "lysine labeling ratio R10:1": "1.94 (active)"},
      {"target": "FLOT1 (lysine site: K285) (UniProt O75955)", "lysine labeling ratio R10:1": "1.67 (active)"},
      {"target": "XRCC6 (lysine site: K516) (UniProt P12956)", "lysine labeling ratio R10:1": "0.712 (active)"},
      {"target": "ITGA6 (lysine site: K144) (UniProt P23229)", "lysine labeling ratio R10:1": "4.01 (inactive)"},
      {"target": "HSPA8 (lysine site: K71) (UniProt P11142)", "sequence (P11142 whole entry, looked up)": "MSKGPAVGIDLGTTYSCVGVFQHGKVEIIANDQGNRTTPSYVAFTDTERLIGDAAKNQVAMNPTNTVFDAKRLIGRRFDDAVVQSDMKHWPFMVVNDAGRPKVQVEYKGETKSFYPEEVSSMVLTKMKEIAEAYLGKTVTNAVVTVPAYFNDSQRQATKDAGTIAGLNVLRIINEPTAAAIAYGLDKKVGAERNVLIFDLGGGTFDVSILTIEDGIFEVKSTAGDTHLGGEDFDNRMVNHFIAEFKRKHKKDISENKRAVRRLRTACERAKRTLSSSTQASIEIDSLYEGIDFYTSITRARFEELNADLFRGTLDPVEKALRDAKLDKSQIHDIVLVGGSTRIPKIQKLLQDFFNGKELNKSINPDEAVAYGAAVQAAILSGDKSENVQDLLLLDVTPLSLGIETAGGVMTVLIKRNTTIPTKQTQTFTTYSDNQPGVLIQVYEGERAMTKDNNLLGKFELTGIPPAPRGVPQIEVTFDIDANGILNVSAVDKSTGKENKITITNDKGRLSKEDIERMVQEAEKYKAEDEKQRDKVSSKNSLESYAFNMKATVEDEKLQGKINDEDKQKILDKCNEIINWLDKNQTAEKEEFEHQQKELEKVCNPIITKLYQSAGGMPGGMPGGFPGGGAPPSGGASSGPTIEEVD", "lysine labeling ratio R10:1": "2.62 (inactive)"},
      {"target": "UniProt O95084 (lysine site: K189)", "lysine labeling ratio R10:1": "2.74 (inactive)"}
    ]}
  ]
}
